Records with an inconclusive call do not appear. Unmarked numbers belong to inactive results. The call rests on the fitted dose curve; in most records, active means well fitted cell-killing curve with a large enough effect in the repeat runs (not every such curve was filed as active); inconclusive means weak or mixed curves, or effect the other way; inactive means no such curve, though single readings can be large or run the other way. Where a SMILES comes first, the peptide text is derived from it.
Assay: qHTS assay to identify small molecule antagonists of the estrogen related receptor signaling pathway with the pleiotropic PPARgamma coactivator (PGC) from Tox21 10K library - cell viability counter screen (AID 1224840); further: nearly all actives have a fitted effect of over 40% in size
Conditions: PGC/ERR reporter cells viability, CellTiter-Fluor, 17.5 h; series mostly up to 92.4 µM; viability change, negative = cytotoxic: at the top concentration
Procedure, shortened: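 Multiplexed viability counter screen in the PGC/ERR cell line: cells treated with DMSO-dissolved compounds for 17.5 hours at 37 C, then viability measured as CellTiter-Fluor fluorescence.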
On the % scale 0 is the no-effect control and ±100 the full control effect.

| SMILES | viability change, negative = cytotoxic |
| --- | --- |
| CC(=O)N[C@@H](CO)C(=O)N[C@@H](CC(=O)O)C(=O)N[C@@H](CCCCN)C(=O)N1CCC[C@H]1C(=O)O (Ac-SDKP-OH) | 10.1% [at 42.5 µM] |
| CC(Oc1cc(Cl)ccc1Cl)C(=O)O (stereo unspecified) | 2.37% |
| OCC1CCC(CO)CC1 (stereo unspecified) | -0.699% |
| CCN(CC)CCN | -11.3% [at 42.5 µM] |
| CC(O)CC(C)O (stereo unspecified) | 12.2% |
| COC(=O)/C=C\C(=O)O | 6.48% |
| CC(C)[C@H]1CC[C@H](C)C[C@@H]1O | 3.66% |
| CCOC(CN1CCN(CC(C)C(=O)c2ccccc2)CC1)c1ccccc1 (stereo unspecified) | -2.82% [at 19 µM] |
| Cn1c(=O)c2[nH]c(Br)nc2n(C)c1=O | -8.04% [at 42.5 µM] |
| Cc1ccc2c(c1)C(=O)c1ccccc1C2=O | -1.37% |
| CCCSSCCC | 8.01% |
| CC1=C(O)C(=O)C(C)O1 (stereo unspecified) | 1.84% |
| CC(C)NCC(O)c1ccc2ccccc2c1 (stereo unspecified) | 0.574% [at 42.5 µM] |
| [O-][n+]1cccc(/C(Cl)=N/OC[C@@H](O)CN2CCCCC2)c1 | 14.1% [at 42.5 µM] |
| CC(C)=CCC[C@@](C)(O)[C@H]1CC=C(C)CC1 | 5.75% [at 42.5 µM] |
| Cn1c(=O)c2c(ncn2CCO)n(C)c1=O | -3.94% [at 42.5 µM] |
| C=Cc1ccc(C(C)(C)C)cc1 | 12.5% |
| CCCCCCCCCCOC(C)=O | 0.134% |
| O=C(NCN1CCOCC1)c1cnccn1 | 10.1% [at 42.5 µM] |
| C=CCCCC | 10.6% |
| Cc1cc(C)c(C(=O)O)c(C)c1 | -8.37% |
| O=C(CCCl)NCCc1ccccc1 | 1.65% [at 42.5 µM] |
| CC(C)OC(=O)OCOP(=O)(CO[C@H](C)Cn1cnc2c(N)ncnc21)OCOC(=O)OC(C)C | 2.86% [at 42.5 µM] |
| C/C(CC(C)C)=N\O | 6.32% |
| CCCC(CC)c1ccccc1 (stereo unspecified) | 11.2% |
| COc1ccc2c(c1)c1c3n2CCN(C)C3=NCC1 | 3.03% [at 42.5 µM] |

— PubChem BioAssay (Tox21)
